Pin1 inhibitor – qHTS Assay to Find Inhibitors of Pin1. Pin1 FP peptide displacement, HiFluor488, 10 min. Potency, µM (titrated, usually from 115 µM), hits mostly inhibitors. hit rate 0.009% among 390,000. AID 504891, 2011; active means well fitted inhibition curve with a large enough effect in the polarisation, with a control signal flat, not every such curve was filed as active; inconclusive means small, poorly fitted or top-dose-only effect, or effect the other way, or a change in a side signal; inactive means no such curve, though single readings can be large or run the other way; the % refers to the polarisation
Target sequence (Q13526 whole entry, looked up): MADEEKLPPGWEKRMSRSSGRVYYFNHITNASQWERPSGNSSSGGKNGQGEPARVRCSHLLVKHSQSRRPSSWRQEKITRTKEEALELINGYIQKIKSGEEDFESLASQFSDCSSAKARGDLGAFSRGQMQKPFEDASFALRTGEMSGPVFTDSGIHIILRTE
PTAP TSG101 blk – qHTS Assay for Iinhibitors of HIV-1 Budding by Blocking the Interaction of PTAP/TSG101. Tumor susceptibility gene 101 protein (Homo sapiens), Q99816. Fluorescence polarization, FITC-PTAP peptide / Tsg101 binding. Potency, µM (series often up to 115 µM), actives largely listed as inhibitors. 340,000 tested, under 10 active. AID 493005, 2010; active means well fitted inhibition curve with a large enough effect in the main read-out, with a control signal flat, not every such curve was filed as active; inconclusive means small, poorly fitted or top-dose-only effect, or effect the other way, or a change in a side signal; inactive means no such curve, though single readings can be large or run the other way
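Steps: Tsg101 binding domain dispensed (10 uM final), compounds pinned in DMSO, FITC-labeled PTAP-motif peptide added (50 nM final); after 20 min binding at room temperature, polarization measured.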
PKM2 act – qHTS Assay for Activators of Human Muscle isoform 2 Pyruvate Kinase; purified PKM2, Kinase-Glo ATP luminescence, activation; response scale: 0% is enzyme alone, no compound; Potency, µM (titrated, usually from 57.5 µM), usual class: activators; AID 1631, 2009; hit rate 0.34% among 260,000; further: nearly all actives have a fitted effect of over 55% in size
Target sequence (P14618 whole entry, looked up, canonical isoform): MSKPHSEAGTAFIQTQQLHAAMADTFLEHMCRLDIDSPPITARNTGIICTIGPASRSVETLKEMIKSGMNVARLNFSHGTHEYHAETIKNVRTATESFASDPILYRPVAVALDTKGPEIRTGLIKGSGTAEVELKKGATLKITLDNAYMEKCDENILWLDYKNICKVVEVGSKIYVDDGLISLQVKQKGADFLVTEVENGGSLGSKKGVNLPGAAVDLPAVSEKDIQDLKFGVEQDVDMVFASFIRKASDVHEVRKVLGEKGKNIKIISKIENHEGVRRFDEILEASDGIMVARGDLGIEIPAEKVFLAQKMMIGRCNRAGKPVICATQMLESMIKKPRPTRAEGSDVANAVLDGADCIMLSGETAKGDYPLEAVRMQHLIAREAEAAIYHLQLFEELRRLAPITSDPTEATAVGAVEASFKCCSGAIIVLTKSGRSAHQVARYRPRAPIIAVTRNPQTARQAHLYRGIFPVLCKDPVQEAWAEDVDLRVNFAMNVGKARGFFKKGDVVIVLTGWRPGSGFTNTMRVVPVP
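Purified hPK-M2 (>95%) run at intermediate activity with 0.1 mM ADP and 0.5 mM PEP in 50 mM imidazole pH 7.2, KCl, MgCl2; 1 h room temperature. ATP formed read by Kinase-Glo luminescence; normalized to uninhibited and no-enzyme controls.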
A-T KAP1 phos – qHTS Assay for Identifying a Potential Treatment of Ataxia-Telangiectasia; F2112 A-T fibroblasts, KAP-1 phosphorylation AlphaLISA; neocarzinostatin DNA damage 30 min before lysis; Potency, µM (titrated, usually from 57.5 µM), usual class: activators; hit rate 0.19% among 320,000; further: nearly all actives have a fitted effect of over 45% in size
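ATM-like activity read as KAP-1 phosphorylation via AlphaLISA donor/acceptor antibody pairs after lysis and 6 hr at 25C. Cells were ATM-null patient fibroblasts (F2112, hTERT), dosed 60 min, then exposed to the DSB inducer NCS for 30 min.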
HeLa tox – Secondary assay for Activators of Human Pyruvate Kinase M2 isoform - Cell Titer Glo cytotoxicity assay. AID 1898, 2009. shares compounds with PKM2 act. 230 tested, under 10 active. activity change, negative = cytotoxicity, % at 57.5 µM. HeLa viability, CellTiter-Glo ATP luminescence, 24 h
Hits are given with their value; 0 = inactive; ? = inconclusive; - = not tested or not shown. Hits are enriched below; roughly 0.39% of the tested compounds scored in any of these assays. Unless noted, the call rests on the fitted dose curve; in most records, active means well fitted curve in the direction sought with a large enough effect; inconclusive means small, poorly fitted or top-dose-only effect, or another doubt; inactive means no such curve, though single readings can be large; an effect the other way counts as inactive or inconclusive.

SMILES	Pin1 inhibitor	PTAP TSG101 blk	PKM2 act	A-T KAP1 phos	others
O=C1CCCN1S(=O)(=O)c1ccccc1	0	0	0	0
COc1cccc(CNC(=O)C2CCN(S(=O)(=O)c3ccc4c(c3)NC(=O)CO4)CC2)c1	0	0	-	0
O=S(=O)(c1ccc2c(c1)OCCO2)N1CCN(Cc2ccc3c(c2)OCO3)CC1	0	0	3.5µM	0
COc1ccc(NC(=O)CSc2ccc(-c3ccco3)nn2)cc1OC	0	0	0	0
Cc1ccc2nc(-c3ccc(-c4cccc(Cl)c4)cc3)c(NCc3ccccc3)n2c1	0	0	-	25µM
CC(C)C[C@H](NC(=O)c1[nH]cnc1C(=O)Nc1ccccc1)C(=O)OC(C)(C)C	?	0	0	32µM
CC(=O)C1CCN(c2ncc(-c3cccc(N(C)C)c3)s2)CC1	0	-	-	-
Nc1nc(SCC(=O)Nc2ccc(Br)cc2F)n[nH]1	0	0	22µM	0
COc1ccc(-c2cc(C(F)(F)F)nc(N3CCCCC3)n2)cc1OC	0	0	0	35.5µM
CC(C)(C)c1ccc(/C=C(\c2nc3ccccc3[nH]2)S(=O)(=O)c2ccccc2)cc1	0	0	-	-
COc1cccc(C2c3c(ncn(-c4ccc5c(c4)OCO5)c3=N)Oc3ccc4ccccc4c32)c1 (stereo not drawn)	0	-	-	-
O=C(O)c1ccccc1SC1=NS(=O)(=O)c2ccccc21	0	-	-	-
CCOC(=O)C1=C(C)N=c2s/c(=C\c3ccc(OCC(=O)O)cc3)c(=O)n2C1c1ccccc1 (stereo not drawn)	0	0	0	0
O=[N+]([O-])c1ccccc1NCc1ccc(O)c2ncccc12	0	-	-	-
O=S(=O)(NCCCCCNS(=O)(=O)c1ccccc1)c1ccccc1	0	0	1.41µM	0	HeLa tox=0
N#CC1=C(N)C2=CCCC[C@H]2[C@H](c2ccc(Br)cc2)C1(C#N)C#N	?	0	7.94µM	0
COc1ccc(N=C2S/C(=C\c3ccc(N4CCOCC4)o3)C(=O)N2CCc2c[nH]c3ccccc23)cc1	-	-	3.2µM	0
CCC(C)(CCN1CCOCC1)N(Cc1cc2ccccc2n(C)c1=O)C(=O)C1CCCCC1 (stereo not drawn)	0	-	-	-
C[C@]12CC[C@@H]3c4ccc(OC(=O)c5ccccc5)cc4CC[C@H]3[C@@H]1CC[C@@H]2O	0	0	0	18µM
CCc1nn2c(=O)cc(N3C(C)CNCC3C)nc2s1 (stereo not drawn)	0	-	-	-
COc1cccc(NC(=O)CSc2ccc(-c3ccco3)nn2)c1	0	0	3.2µM	0
CC(C)(C)c1ccc(CN2N=Nc3ccccc3S2(=O)=O)cc1	0	0	3.16µM	0	HeLa tox=?
CCCCNc1ccc2c3c(cccc13)C(=O)N(CCCC)C2=O	?	?	0	28.2µM
C#Cc1nc(Nc2cccc(Cl)c2)nc(NC2CCCC2)n1	0	-	-	-
Cn1nnnc1Sc1ncnc2scc(-c3cccc(Cl)c3)c12	0	-	-	-
SMILES	Pin1 inhibitor	PTAP TSG101 blk	PKM2 act	A-T KAP1 phos	others
COCCN(C(=O)/C=C/c1cccc([N+](=O)[O-])c1)c1c(N)n(Cc2ccccc2)c(=O)[nH]c1=O	0	0	3.2µM	0
COC(=O)CSc1nnc(-c2ccc(NS(=O)(=O)c3ccccc3)cc2)o1	0	0	25µM	0
COc1cc2c(cc1OC)CN(C(=O)/C=C/c1ccc(F)cc1)CC2	0	0	0	0
CCOC(=O)c1c(-c2ccccc2)csc1NC(=O)CSc1nnnn1C	0	0	3.55µM	0	HeLa tox=?
COc1cc2nc(C)sc2cc1SC	0	0	0	40µM
CN(C)S(=O)(=O)c1cccc(NC(=O)c2ccc3nccnc3c2)c1	0	0	0	16µM
Cc1ccc(-c2nc3sc(C(N)=O)c(N)c3c3c2CCCC3)cc1	0	0	0	0
CCCCNc1c(-c2cccc(-c3ccc(OC)cc3)c2)nc2cc(C)ccn12	?	0	-	?
Clc1ccccc1-c1nn2c(Cn3cnc4ccccc43)nnc2s1	0	0	4µM	0
COC(=O)C1=CN(Cc2ccc(OC)cc2)C=C(C(=O)OC)C1c1cc(OC)c(OC)c(OC)c1	0	0	-	?
Cn1c2cc(Br)sc2c2cnn(Cc3ccccc3F)c(=O)c21	0	-	-	-
O=C1C(=Cc2ccc(Br)o2)C(=O)c2ccccc21	3µM	0	0	0
O=[N+]([O-])c1ccc(Sc2nnnn2-c2ccccc2)nc1	0	0	17.8µM	0
Cc1nnc(NC(=O)CSc2ccc(-c3ccco3)nn2)s1	?	0	20µM	0
COc1cccc(CNC(=O)Nc2cccs2)c1	0	0	0	0
O=C1CN(S(=O)(=O)c2ccccc2)CCN1S(=O)(=O)c1ccccc1	0	0	4.5µM	0
CC(=O)Nc1ccc(S(=O)(=O)N2CCCN(S(=O)(=O)c3ccc4c(c3)OCCO4)CC2)cc1	0	-	-	-
Cc1ccc(S(=O)(=O)N2CCCN(S(=O)(=O)c3ccc4c(c3)OCCO4)CC2)cc1	0	0	0.35µM	0
CCOC(=O)C1CCN(c2nc(C)cc(C)c2C#N)CC1	0	0	0	0
CN(C)C(=O)CSc1nnc2sc3ccccc3n12	0	0	0	0
Cc1cc(-c2csc(NC(=O)c3ccc(=O)[nH]c3)n2)c(C)n1Cc1ccco1	0	0	10µM	0
Cc1ccc2c(c1C)NC(C(=O)O)C1CC=CC21 (stereo not drawn)	7.6µM	0	0	0
COc1ccc2sc(-c3ccc(N(C)C)cc3)c(C#Cc3cncn3C)c2c1	0	0	-	32µM
Cc1ccc(CNC(=O)Nc2cccs2)cc1	0	0	25µM	0
Cc1ccccc1Nc1nc(C#N)nc(NC2CCCC2)n1	0	-	-	-
SMILES	Pin1 inhibitor	PTAP TSG101 blk	PKM2 act	A-T KAP1 phos	others
N#CC1=C(N)C2=CCCC[C@H]2[C@H](c2ccccc2)C1(C#N)C#N	?	0	0	0
N#Cc1nc(Nc2ccc(F)cc2)nc(NC2CCCC2)n1	0	-	-	-
NC(=O)C1CCN(c2ncc(-c3ccc4c(c3)OC(F)(F)O4)s2)CC1	0	-	-	-
COc1cccc(CNC(=O)C2CCN(S(=O)(=O)c3ccc4c(c3)OCCO4)CC2)c1	0	0	11µM	0
O=C(c1ccccc1)N1CCN(c2nc(-c3ccc(Br)cc3)cs2)CC1	0	-	-	-
CCS(=O)(=O)N1CCN(S(=O)(=O)c2ccc3c(c2)OCCO3)CC1	0	0	3.5µM	0
COc1ccc(C2Nc3ccccc3C(=O)N2Cc2cccc3ccccc23)cc1COc1ccc(NC(C)=O)cc1 (stereo not drawn)	0	-	-	-
COC(=O)c1nc(Nc2cc(F)cc(F)c2)nc(NC2CCCC2)n1	0	-	-	-
